Consider nine molecules from article PMC12864922, “TDP-43 directly inhibits mRNA accumulation in neurites through modulation of mRNA stability”.

Whole data set: some 9,900 sequences, median “r (bound/input frequency ratio)” near 0.7, cut for the highest 2% near 6.5. What follows is part of a selection rich in the highest values, with near analogues and random picks from the rest.

To fix the notation:
B1: ENSMUSG00000029636.436|Wasf3 (ssRNA)
RNA: GGGAGUUCUACAGUCCGACGAUCGCUUCGAUAUCCGCAUGCUAGUGAGUGGAUAGGUGAAUGGAUGAUAGGUGGUGGAUGGUUGAGUGGGUGGAUUCAUGAUGGAUGGAUGGAUGGAUGGAUGGAUGGAUGGAUGGAUGAGUGGAUGGAUAAUAGGUUGAUGGGUGGAUAGGUAGAUGAGUGAAUAGAUAGAUAUAGAUCAGUGGGAGGAUUGGAAAGUAGGUGAAUGAAUGGAUGGCAGAUAGAUGGAUCAAUUACAGAUGGAUGGAUGCAUGGAAUAGAUAGGUGGAUGGGUGGUGGCUAGCUCUUGCGGUCGCACUAGUGUGGAAUUCUCGGGUGUCAAGG
B2: ENSMUSG00000029636.431|Wasf3 (ssRNA)
RNA: GGGAGUUCUACAGUCCGACGAUCGCUUCGAUAUCCGCAUGCUAACAUGGAUGAGUGGAUGGGUGGAUUGGUGGGUGAGUGGAUAGGUGAAUGGAUGAUAGGUGGUGGAUGGUUGAGUGGGUGGAUUCAUGAUGGAUGGAUGGAUGGAUGGAUGGAUGGAUGGAUGGAUGAGUGGAUGGAUAAUAGGUUGAUGGGUGGAUAGGUAGAUGAGUGAAUAGAUAGAUAUAGAUCAGUGGGAGGAUUGGAAAGUAGGUGAAUGAAUGGAUGGCAGAUAGAUGGAUCAAUUACAGAUGGAUGGAUGCAUCUCUUGCGGUCGCACUAGUGUGGAAUUCUCGGGUGUCAAGG
B3: ENSMUSG00000029636.433|Wasf3 (ssRNA)
RNA: GGGAGUUCUACAGUCCGACGAUCGCUUCGAUAUCCGCAUGCUAGGAUGGGUGGAUUGGUGGGUGAGUGGAUAGGUGAAUGGAUGAUAGGUGGUGGAUGGUUGAGUGGGUGGAUUCAUGAUGGAUGGAUGGAUGGAUGGAUGGAUGGAUGGAUGGAUGAGUGGAUGGAUAAUAGGUUGAUGGGUGGAUAGGUAGAUGAGUGAAUAGAUAGAUAUAGAUCAGUGGGAGGAUUGGAAAGUAGGUGAAUGAAUGGAUGGCAGAUAGAUGGAUCAAUUACAGAUGGAUGGAUGCAUGGAAUAGAUAGGCUCUUGCGGUCGCACUAGUGUGGAAUUCUCGGGUGUCAAGG
B4: ENSMUSG00000029636.423|Wasf3 (ssRNA)
RNA: GGGAGUUCUACAGUCCGACGAUCGCUUCGAUAUCCGCAUGCUAGAUGGGUGGGUUAGGUGGGUAAGUAGCUAGGUGGAUGGGUGGGUGGAUACAUGGAUGAGUGGAUGGGUGGAUUGGUGGGUGAGUGGAUAGGUGAAUGGAUGAUAGGUGGUGGAUGGUUGAGUGGGUGGAUUCAUGAUGGAUGGAUGGAUGGAUGGAUGGAUGGAUGGAUGGAUGAGUGGAUGGAUAAUAGGUUGAUGGGUGGAUAGGUAGAUGAGUGAAUAGAUAGAUAUAGAUCAGUGGGAGGAUUGGAAAGUAGGUGACUCUUGCGGUCGCACUAGUGUGGAAUUCUCGGGUGUCAAGG
B5: ENSMUSG00000029636.434|Wasf3 (ssRNA)
RNA: GGGAGUUCUACAGUCCGACGAUCGCUUCGAUAUCCGCAUGCUAGUGGAUUGGUGGGUGAGUGGAUAGGUGAAUGGAUGAUAGGUGGUGGAUGGUUGAGUGGGUGGAUUCAUGAUGGAUGGAUGGAUGGAUGGAUGGAUGGAUGGAUGGAUGAGUGGAUGGAUAAUAGGUUGAUGGGUGGAUAGGUAGAUGAGUGAAUAGAUAGAUAUAGAUCAGUGGGAGGAUUGGAAAGUAGGUGAAUGAAUGGAUGGCAGAUAGAUGGAUCAAUUACAGAUGGAUGGAUGCAUGGAAUAGAUAGGUGGAUGCUCUUGCGGUCGCACUAGUGUGGAAUUCUCGGGUGUCAAGG
B6: ENSMUSG00000029636.422|Wasf3 (ssRNA)
RNA: GGGAGUUCUACAGUCCGACGAUCGCUUCGAUAUCCGCAUGCUAUGAGUGGAUGGGUGGGUUAGGUGGGUAAGUAGCUAGGUGGAUGGGUGGGUGGAUACAUGGAUGAGUGGAUGGGUGGAUUGGUGGGUGAGUGGAUAGGUGAAUGGAUGAUAGGUGGUGGAUGGUUGAGUGGGUGGAUUCAUGAUGGAUGGAUGGAUGGAUGGAUGGAUGGAUGGAUGGAUGAGUGGAUGGAUAAUAGGUUGAUGGGUGGAUAGGUAGAUGAGUGAAUAGAUAGAUAUAGAUCAGUGGGAGGAUUGGAAAGUCUCUUGCGGUCGCACUAGUGUGGAAUUCUCGGGUGUCAAGG
B7: ENSMUSG00000029636.424|Wasf3 (ssRNA)
RNA: GGGAGUUCUACAGUCCGACGAUCGCUUCGAUAUCCGCAUGCUAUGGGUUAGGUGGGUAAGUAGCUAGGUGGAUGGGUGGGUGGAUACAUGGAUGAGUGGAUGGGUGGAUUGGUGGGUGAGUGGAUAGGUGAAUGGAUGAUAGGUGGUGGAUGGUUGAGUGGGUGGAUUCAUGAUGGAUGGAUGGAUGGAUGGAUGGAUGGAUGGAUGGAUGAGUGGAUGGAUAAUAGGUUGAUGGGUGGAUAGGUAGAUGAGUGAAUAGAUAGAUAUAGAUCAGUGGGAGGAUUGGAAAGUAGGUGAAUGAAUCUCUUGCGGUCGCACUAGUGUGGAAUUCUCGGGUGUCAAGG
B8: ENSMUSG00000029636.425|Wasf3 (ssRNA)
RNA: GGGAGUUCUACAGUCCGACGAUCGCUUCGAUAUCCGCAUGCUAAGGUGGGUAAGUAGCUAGGUGGAUGGGUGGGUGGAUACAUGGAUGAGUGGAUGGGUGGAUUGGUGGGUGAGUGGAUAGGUGAAUGGAUGAUAGGUGGUGGAUGGUUGAGUGGGUGGAUUCAUGAUGGAUGGAUGGAUGGAUGGAUGGAUGGAUGGAUGGAUGAGUGGAUGGAUAAUAGGUUGAUGGGUGGAUAGGUAGAUGAGUGAAUAGAUAGAUAUAGAUCAGUGGGAGGAUUGGAAAGUAGGUGAAUGAAUGGAUGGCUCUUGCGGUCGCACUAGUGUGGAAUUCUCGGGUGUCAAGG
B9: ENSMUSG00000029636.426|Wasf3 (ssRNA)
RNA: GGGAGUUCUACAGUCCGACGAUCGCUUCGAUAUCCGCAUGCUAGUAAGUAGCUAGGUGGAUGGGUGGGUGGAUACAUGGAUGAGUGGAUGGGUGGAUUGGUGGGUGAGUGGAUAGGUGAAUGGAUGAUAGGUGGUGGAUGGUUGAGUGGGUGGAUUCAUGAUGGAUGGAUGGAUGGAUGGAUGGAUGGAUGGAUGGAUGAGUGGAUGGAUAAUAGGUUGAUGGGUGGAUAGGUAGAUGAGUGAAUAGAUAGAUAUAGAUCAGUGGGAGGAUUGGAAAGUAGGUGAAUGAAUGGAUGGCAGAUACUCUUGCGGUCGCACUAGUGUGGAAUUCUCGGGUGUCAAGG

In the assay the target is TDP-43 (Homo sapiens, UniProt Q13148 1-414). Nature of the assay: RNA Bind-n-Seq with designed 260-mer pool; 25 mM Tris-HCl, 150 mM KCl, 3 mM MgCl2, BSA (printed 500 mg/mL), 20 units/mL SUPERase IN; pH not stated; 500 nM RNA pool, 1 h, 4 C; TDP-43 5, 50, 500 nM; high values mean tight binding. The conditions noted are these: protein: recombinant; tags: SBP (GST cleaved off with PreScission; pGEX-GST-SBP). A digest of the protocol: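 Streptavidin beads captured recombinant SBP-tagged TDP-43 at 5, 50 or 500 nM, and the beads were incubated for 1 h at 4 °C with 500 nM of an in vitro-transcribed pool of 260-nt 3′ UTR oligos in 25 mM Tris-HCl, 150 mM KCl, 3 mM MgCl2, BSA and SUPERase IN. After washing, bound RNA was eluted with biotin, reverse transcribed, PCR-amplified and sequenced. Binding is reported as R, the mapped-read-normalized abundance of each oligo in the bound sample divided by its abundance in the input. Two independent protein batches served as duplicates.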
Sequence of TDP-43 (Q13148 whole entry): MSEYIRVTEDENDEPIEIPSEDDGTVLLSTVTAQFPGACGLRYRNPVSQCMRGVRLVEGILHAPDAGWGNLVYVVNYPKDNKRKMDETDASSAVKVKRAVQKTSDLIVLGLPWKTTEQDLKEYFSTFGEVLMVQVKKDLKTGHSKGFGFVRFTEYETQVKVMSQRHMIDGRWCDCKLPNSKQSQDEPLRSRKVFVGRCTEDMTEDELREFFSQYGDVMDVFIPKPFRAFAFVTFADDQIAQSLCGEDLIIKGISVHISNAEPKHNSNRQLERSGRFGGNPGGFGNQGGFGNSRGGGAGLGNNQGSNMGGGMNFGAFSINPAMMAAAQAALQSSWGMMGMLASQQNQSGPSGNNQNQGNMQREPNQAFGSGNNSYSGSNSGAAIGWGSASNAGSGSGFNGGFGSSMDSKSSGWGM
In the case of B1, the binding signal was 6.61 R (bound/input frequency ratio).
Next, B2: 6.71 R (bound/input frequency ratio); B3: 4.32 R (bound/input frequency ratio); B4: 4.57 R (bound/input frequency ratio).
Regarding B5, the binding signal was 7.94 R (bound/input frequency ratio).
For the molecule B6, the binding signal was 11.2 R (bound/input frequency ratio).
The result for B7 reads 1.66 R (bound/input frequency ratio); that for B8, 3.86 R (bound/input frequency ratio); that for B9, 3.58 R (bound/input frequency ratio).
